Z-score data for 35 compounds are collected here from PubChem BioAssay.

Active and inactive are the calls of the source.

This test can be described thus: E. coli growth modulation, two-sided OD650, primary screen, E. coli filamentation project, strain DRC41, 24 h (AID 1093).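 Also: MC1000 strain lacking acrAB efflux and sulA so SOS filamentation is blocked; test concentration not given here.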 To be noted: OD650, 24 h, higher = more signal, called active from +8 up or from −8 down.
For `COC(=O)C(CC#Cc1ccc2c(c1)[C@]1(C(=O)N2)[C@H](c2ccccc2OCCO)N2[C@H](c3ccccc3)[C@H](c3ccccc3)OC(=O)[C@H]2[C@@H]1C(=O)N1CCN(c2ncccn2)CC1)C(=O)OC`, the z-score is 0.173 (inactive).

Turning to `COC(=O)[C@@]1(Cc2ccc(F)cc2)[C@H]2c3cc(C(=O)N(C)C)n(Cc4ccc(C(F)(F)F)nc4)c3C[C@H]2CN1C(=O)c1ccccc1`, the z-score was -0.366 (inactive).

As for `COCCCNC(=O)[C@]1(Cc2ccccc2CN=[N+]=[N-])N=C(c2ccc(OCCCO)cc2)O[C@@H]1c1ccccc1N=[N+]=[N-]`, the z-score is 1.11 (inactive).

`[N-]=[N+]=Nc1ccccc1C[C@]1(C(N)=O)COC(c2ccc(OCCCO)cc2)=N1`: the z-score is 0.0474 (inactive).

As for `COc1cc(Cc2cc3c(c(-c4ccccc4)n2)[Si](C(C)C)(C(C)C)OC3)cc(OC)c1OC`, the z-score is 1.22 (inactive).

In the case of `COC(=O)C[C@H]1O[C@]2(C(=O)N(C)c3ccccc32)[C@@H](C)[C@@H]1[Si](C)(C)c1ccccc1`, the z-score is 0.23 (inactive).

In the case of `C=CC[C@H](O)c1ccc(O)c(F)c1`, the z-score was -0.53 (inactive).

For the compound `COc1ccc(CCNC(=O)[C@@H]2c3ccccc3C(=O)N(C(C)C)[C@H]2c2ccc(CO)cc2)cc1`, the z-score was 1.39 (inactive).

With `COC(=O)[C@@]1(Cc2ccc(F)cc2)[C@H]2c3cc(C(=O)N(C)C)n(CCF)c3C[C@H]2CN1C(=O)c1ccccc1`, the z-score is 1.25 (inactive).

As to `Cc1ccc(N2C(=O)c3ccccc3[C@@H](C(=O)NCCN3CCOCC3)[C@@H]2c2ccc(CO)cc2)nc1`, the z-score was 0.346 (inactive).

In the case of `O=C/C=C/c1ccc(-c2ccccc2)cc1`, the z-score is -0.168 (inactive).

Turning to `CC[C@@H](O[Si](C#C[Si](C(C)C)(C(C)C)C(C)C)(C(C)C)C(C)C)c1cn([C@H](C)c2ccccc2)nn1`, the z-score was 0.612 (inactive).

Regarding `CCOC(=O)C1=CCC(c2cccn2C(=O)OC(C)(C)C)N(S(=O)(=O)c2ccc(C)cc2)C1` (stereo not given), the z-score was -0.0304 (inactive).

On to `CC[C@@H]1C=C(C(=O)O)[C@H](c2cccc(Cl)c2)N1S(=O)(=O)c1ccc(C)cc1`, for which the z-score was -0.944 (inactive).

For `O=C1O[C@H](c2ccccc2)[C@H](c2ccccc2)N2[C@H]1[C@@H](C(=O)O)[C@]1(C(=O)Nc3ccccc31)[C@H]2c1ccc(OCCO)cc1`, the z-score is 1.36 (inactive).

As to `COc1ccc(NN2C(C(O)c3ccc(F)cc3)C=CC3C(=O)N(C4CCCCC4)C(=O)C32)cc1` (stereo not given), the z-score was -0.637 (inactive).

For the compound `C=CCNC(=O)[C@@H]1[C@H]2C(=O)O[C@H](c3ccccc3)[C@H](c3ccccc3)N2[C@H](c2ccc(OCCO)cc2)[C@@]12C(=O)Nc1ccc(C#CCNC(N)=O)cc12`, the z-score is 0.0528 (inactive).

In the case of `CCCCN1CC=CC23O[C@@H]4C=CCCOC(=O)C4[C@H]2C(=O)N(CCO)[C@@H]3C1=O` (stereo not given in full), the z-score is 1.5 (inactive).

Regarding `CN1C(=O)C2C=CC(C(O)c3ccc([N+](=O)[O-])cc3)N(Nc3ccccc3)C2C1=O` (stereo not given), the z-score was -1.69 (inactive).

As for `CC(C)[Si]1(C(C)C)OCc2cc(-c3ccc(-c4ccc(Cl)c(Cl)c4)o3)nc(-c3ccc(Oc4ccccc4)cc3)c21`, the z-score is -0.888 (inactive).

`C=C1C(=O)C=C2CN(C(=O)c3ccccc3)[C@@](Cc3ccc(F)cc3)(C(=O)OC)[C@@H]12`: the z-score is -0.57 (inactive).

Consider `CN(C)C(=O)[C@]1(CCS(=O)(=O)c2ccccc2)N=C(c2ccc(OCCCO)cc2)O[C@@H]1c1ccccc1CN=[N+]=[N-]`, for which the z-score is 0.157 (inactive).

For `CN1C2C=C(c3ccc(CO)cc3)C(C3C(=O)N(C(N)=O)C(=O)C32)C1C1CC1` (stereo not given), the z-score was 0.214 (inactive).

As to `CCCNC(=O)[C@@]1(Sc2ccc(C)cc2)CC(=O)N(Cc2cc(C(F)(F)F)cc(C(F)(F)F)c2)[C@@H]1c1ccc(CO)cc1`, the z-score is -0.212 (inactive).

For the compound `COCCOC(=O)N1C(=O)[C@@]2(c3cc(C#CC4(O)CCCCCC4)ccc31)[C@H](C(N)=O)[C@H]1C(=O)O[C@H](c3ccccc3)[C@H](c3ccccc3)N1[C@@H]2c1ccc(OCCO)cc1`, the z-score was 0.662 (inactive).

`CC(C)C[C@@H]1NC(=O)[C@@H]2C[C@H](C(=O)NCCCCCNC(=O)CS)[C@H](c3ccc(O)cc3)N2C1=O`: the z-score was 1.52 (inactive).

For `Cc1ccc(S(=O)(=O)N2[C@@H](c3ccccc3)C(C(=O)O)=CC[C@H]2c2ccc(F)cc2)cc1`, the z-score is -0.0865 (inactive).

Turning to `CCCCCN1CC=CC23O[C@@H]4/C=C\CCCOC(=O)C4[C@H]2C(=O)N(CCO)[C@@H]3C1=O` (stereo not given in full), the z-score was 3.22 (inactive).

As for `C=C(C(=O)CC[C@@H](OC(=O)c1cccnc1)c1cccc(OCCO)c1)C(C)C`, the z-score is 1.12 (inactive).

Regarding `O=C1C2C=CC(C(O)C3CC=CCC3)N(Nc3ccc([N+](=O)[O-])cc3)C2C(=O)N1c1ccccc1` (stereo not given), the z-score is 0.0043 (inactive).

As for `CCCCC(=C=CC[C@@H](O)c1ccccc1OCCO)C[C@@H](O)c1ccccn1`, the z-score was 0.0399 (inactive).

Take `COC(=O)[C@]1(Cc2ccccc2CN=[N+]=[N-])N=C(c2ccc(OCCCO)cc2)O[C@@H]1c1ccccc1N=[N+]=[N-]`: the z-score was 1.08 (inactive).

For `COCCOC(=O)N1C(=O)[C@@]2(c3cc(C#CC4=CCCCC4)ccc31)[C@H](c1ccc(O)cc1)N1[C@H](c3ccccc3)[C@H](c3ccccc3)OC(=O)[C@H]1[C@@H]2C(=O)N1CCc2cc(OC)c(OC)cc2C1`, the z-score was 0.0512 (inactive).

For `O=C(c1ccccc1)N1Cc2ccccc2C[C@@]2(N=C(c3ccc(OCCCO)cc3)O[C@H]2c2ccccc2)C1=O`, the z-score is -0.231 (inactive).

On to `C=CC[C@]1(C(=O)NCCN2CCOCC2)N=C(c2ccc(OCCCO)cc2)O[C@H]1c1ccccc1`, for which the z-score was 0.0059 (inactive).
